Values without a mark were called inactive. Records with an inconclusive call do not appear. Activity calls are given as the source filed them. Unless noted, calls follow the shape of the dose curve; as a rule, active = well fitted curve in the direction sought with a large enough effect in the repeat runs; inconclusive = weak or mixed curves; inactive = no such curve, though single readings can be large; an effect the other way counts as inactive or inconclusive.

The nature of assay [1]: qHTS assay to test for compound auto fluorescence at 535 nm (green) in HEK293 cells (AID 720680).
Assay [2] in a line: qHTS assay to test for compound auto fluorescence at 460 nm (blue) in HEK293 cell free culture (AID 720681). In outline: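 Compounds were added to cell-free DMEM with 10% FBS and fluorescence read directly. The blue channel used 405 nm excitation and 460 nm emission, with triamterene as the reference fluorophore.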
The nature of assay [3]: qHTS assay to test for compound auto fluorescence at 535 nm (green) in HEK293 cell free culture (AID 720682). An outline of the steps:
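Green-channel intensity (Ex/Em 485/535 nm) was recorded from compound-treated wells containing only DMEM with 10% FBS. Fluorescein provided the equivalency standard.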

Assay [4] in a line: qHTS assay to test for compound auto fluorescence at 590 nm (red) in HEK293 cell free culture (AID 720683). An outline of the steps:
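Cell-free wells of DMEM with 10% FBS received compound, and intrinsic fluorescence was read at excitation/emission 540/590 nm. Values expressed as equivalence to Rose Bengal sodium.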

Assay [5] can be described thus: qHTS assay to test for compound auto fluorescence at 590 nm (red) in HepG2 cell free culture (AID 720684). An outline of the steps: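 Rose Bengal sodium served as the reference for red signal. Test compounds were dispensed into serum-containing MEM (10% FBS) without cells, and plates were read at 540/590 nm.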
The nature of assay [6]: qHTS assay to test for compound auto fluorescence at 460 nm (blue) in HepG2 cell free culture (AID 720685). An outline of the steps:
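Cell-free plates of MEM plus 10% FBS received 23 nL compound or DMSO vehicle; blue-channel (405/460 nm) intensity scored against triamterene as reference fluorophore.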

A short description of assay [7]: qHTS assay to test for compound auto fluorescence at 535 nm (green) in HepG2 cell free culture (AID 720686).
A short description of assay [8]: qHTS assay to test for compound auto fluorescence at 460 nm (blue) in HepG2 cells (AID 720687). An outline of the steps:
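HepG2 cells in MEM with 10% FBS, attached overnight at 37 C, were exposed to compound or DMSO for 1 hr at 37 C, 5% CO2. Blue fluorescence was read at 405/460 nm, with triamterene as reference fluorophore.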

In assay [9] the target is Glucocorticoid receptor (Homo sapiens) (UniProt P04150). Kind of assay: qHTS assay to identify small molecule agonists of the glucocorticoid receptor (GR) signaling pathway (AID 720691; active = well fitted activation curve with a large enough effect in the signal ratio in the repeat runs, not every such curve was filed as active; the % refers to the signal ratio). An outline of the steps: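 Measures GR pathway activation through a GRE-beta-lactamase reporter stably integrated in HeLa cells, with 18 h compound treatment at 37 C and fluorescence detection using a FRET substrate.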
Glucocorticoid receptor (Homo sapiens), sequence (P04150 whole entry, looked up): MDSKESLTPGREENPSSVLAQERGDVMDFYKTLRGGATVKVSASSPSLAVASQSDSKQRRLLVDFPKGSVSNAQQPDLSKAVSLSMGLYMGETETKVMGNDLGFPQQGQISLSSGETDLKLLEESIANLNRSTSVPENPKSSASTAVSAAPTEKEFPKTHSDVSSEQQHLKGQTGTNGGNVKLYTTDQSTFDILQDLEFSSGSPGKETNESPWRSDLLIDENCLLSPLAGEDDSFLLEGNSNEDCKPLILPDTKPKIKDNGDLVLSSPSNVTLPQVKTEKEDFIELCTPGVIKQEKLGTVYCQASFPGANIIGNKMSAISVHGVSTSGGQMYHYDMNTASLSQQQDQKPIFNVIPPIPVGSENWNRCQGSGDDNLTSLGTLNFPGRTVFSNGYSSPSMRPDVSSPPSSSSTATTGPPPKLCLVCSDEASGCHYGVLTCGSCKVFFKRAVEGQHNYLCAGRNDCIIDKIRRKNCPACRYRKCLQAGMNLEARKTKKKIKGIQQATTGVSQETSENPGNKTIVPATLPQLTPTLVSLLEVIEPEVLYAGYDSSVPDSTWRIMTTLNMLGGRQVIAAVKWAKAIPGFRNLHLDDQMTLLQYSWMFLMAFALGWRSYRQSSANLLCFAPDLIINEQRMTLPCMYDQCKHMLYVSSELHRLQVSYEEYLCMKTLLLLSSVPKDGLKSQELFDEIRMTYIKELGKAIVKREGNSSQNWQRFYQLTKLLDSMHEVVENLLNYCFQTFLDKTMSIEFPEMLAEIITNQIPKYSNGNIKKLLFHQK

The target is the same in assay [10]. In words: qHTS assay to identify small molecule antagonists of the glucocorticoid receptor (GR) signaling pathway (AID 720692; active = well fitted inhibition curve with a large enough effect in the signal ratio in the repeat runs, not every such curve was filed as active; the % refers to the signal ratio). An outline of the steps:
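Tox21 10K library screened in concentration-response for blockade of dexamethasone (5 nM final)-induced GRE-bla reporter activity in HeLa cells; 18 h treatment, fluorescence read.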

A short description of assay [11]: qHTS assay for identifying genotoxic compounds that show differential cytotoxicity against isogenic chicken DT40 cell lines with known DNA damage response pathways - wild type cell line (AID 743012). Also: nearly all actives have a fitted effect of over 60% in size. An outline of the steps:
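Endpoint: CellTiter-Glo luminescence, 30 min RT. Cells: wild type DT40, 300/well. Exposure: compounds in DMSO, 40 h, 37 C/5% CO2, after ~0.5 h pre-incubation.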

A short description of assay [12]: qHTS assay to identify small molecule antagonists of the androgen receptor (AR) signaling pathway - cell viability counter screen (AID 743033; also: nearly all actives have a fitted effect of over 45% in size; also: potency is read from the fitted curve at half-maximal effect).
Assay [13] can be described thus: qHTS assay for identifying genotoxic compounds that show differential cytotoxicity against isogenic chicken DT40 cell lines with known DNA damage response pathways - Rev3 mutant cell line (AID 743014). Also: nearly all actives have a fitted effect of over 55% in size.
Assay [14] can be described thus: qHTS assay for identifying genotoxic compounds that show differential cytotoxicity against isogenic chicken DT40 cell lines with known DNA damage response pathways - Rad54/Ku70 mutant cell line (AID 743015). Also: nearly all actives have a fitted effect of over 60% in size.
Assay [15] deals with Androgen receptor (Homo sapiens) (UniProt P10275). In words: qHTS assay to identify small molecule antagonists of the androgen receptor (AR) signaling pathway (AID 743035; active = well fitted inhibition curve with a large enough effect in the signal ratio in the repeat runs, not every such curve was filed as active; the % refers to the signal ratio). An outline of the steps:
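R1881 agonist challenge of a HEK293 UAS-beta-lactamase AR reporter line in the presence of compound (16 h, 37C); signal taken as FRET fluorescence after 2 h with LiveBLAzer B/G substrate at room temperature.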

For assay [16] the target is unchanged. In words: qHTS assay to identify small molecule agonists of the androgen receptor (AR) signaling pathway (AID 743036; active = well fitted activation curve with a large enough effect in the signal ratio in the repeat runs, with a control signal flat, not every such curve was filed as active; the % refers to the signal ratio). An outline of the steps: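 Cell-based FRET reporter assay: HEK293 line with a UAS-beta-lactamase construct, compounds added in DMSO, 16 h exposure at 37C, then 2 h substrate step at room temperature and fluorescence intensity read.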
The target is the same in assay [17]. Kind of assay: qHTS assay to identify small molecule agonists of the androgen receptor (AR) signaling pathway using the MDA cell line (AID 743040; also: nearly all actives have a fitted effect of over 20% in size). An outline of the steps: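 Luciferase read-out, ONE-Glo, 30 min RT. Cells: MDA-kb2 AR-luc, MMTV promoter with AR and GR response elements. Compound exposure 16 h, 37C, 0% CO2, after 5 h pre-incubation. qHTS agonist mode.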

Assay [18] can be described thus: qHTS assay to identify small molecule antagonists of the androgen receptor (AR) signaling pathway using the MDA cell line - cell viability counter screen (AID 743041; also: nearly all actives have a fitted effect of over 45% in size). In outline:
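Cytotoxicity counter screen: MDA-kb2 AR-luc cells, compound + R1881, 16 h, 37C, 0% CO2; CellTiter-Fluor added at 15.5 h, fluorescence read after 30 min.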

Assay [19] addresses Androgen receptor (Homo sapiens) (UniProt P10275). In words: qHTS assay to identify small molecule antagonists of the androgen receptor (AR) signaling pathway using the MDA cell line (AID 743042; also: nearly all actives have a fitted effect of over 55% in size). An outline of the steps:
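MDA-kb2 breast carcinoma cells carrying MMTV-luciferase (AR/GR responsive) were co-treated with compounds and the agonist R1881 for 16 h at 37C. Inhibition read as ONE-Glo luminescence; CellTiter-Fluor fluorescence measured in parallel for cytotoxicity.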

A short description of assay [20]: qHTS assay to identify small molecule antagonists of the glucocorticoid receptor (GR) signaling pathway - cell viability counter screen (AID 720693). Also: nearly all actives have a fitted effect of over 55% in size.
% is scaled to controls: 0 for no effect and ±100 for the full control effect.

Androgen receptor (Homo sapiens), sequence (P10275 whole entry, looked up): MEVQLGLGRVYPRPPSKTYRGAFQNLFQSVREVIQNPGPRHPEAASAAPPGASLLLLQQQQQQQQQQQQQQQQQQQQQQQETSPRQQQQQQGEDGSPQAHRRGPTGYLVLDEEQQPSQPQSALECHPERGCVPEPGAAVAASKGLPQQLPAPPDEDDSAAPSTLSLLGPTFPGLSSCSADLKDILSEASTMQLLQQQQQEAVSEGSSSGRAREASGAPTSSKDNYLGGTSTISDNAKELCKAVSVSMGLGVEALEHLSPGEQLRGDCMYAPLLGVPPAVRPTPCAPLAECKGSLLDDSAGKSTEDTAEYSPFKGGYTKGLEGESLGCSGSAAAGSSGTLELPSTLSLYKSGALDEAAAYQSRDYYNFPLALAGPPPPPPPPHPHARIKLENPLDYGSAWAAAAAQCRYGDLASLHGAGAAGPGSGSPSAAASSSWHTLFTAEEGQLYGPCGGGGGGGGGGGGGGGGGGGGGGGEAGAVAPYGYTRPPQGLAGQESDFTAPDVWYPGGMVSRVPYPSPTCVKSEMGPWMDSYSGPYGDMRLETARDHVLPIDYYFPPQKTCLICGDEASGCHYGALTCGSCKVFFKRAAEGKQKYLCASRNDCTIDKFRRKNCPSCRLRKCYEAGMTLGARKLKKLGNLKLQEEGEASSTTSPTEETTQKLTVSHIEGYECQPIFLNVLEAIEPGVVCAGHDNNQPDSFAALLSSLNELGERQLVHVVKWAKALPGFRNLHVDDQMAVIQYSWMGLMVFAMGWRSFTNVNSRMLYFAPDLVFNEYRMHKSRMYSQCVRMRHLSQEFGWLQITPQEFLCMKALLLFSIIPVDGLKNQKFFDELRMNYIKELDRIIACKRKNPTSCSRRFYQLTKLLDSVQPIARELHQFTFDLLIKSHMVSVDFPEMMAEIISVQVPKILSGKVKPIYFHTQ

Consider `CCCCOCCOC(=O)COc1nc(Cl)c(Cl)cc1Cl`, for which the result in [1], in assay [2], in [3], in [4], in [5] and in assay [6] was inactive. For the same compound, the call in assay [7], in assay [8] and in assay [10] was inactive. In addition, the Potency entry in assay [9], in [11] and in assay [12] was “inactive” in each case.
Regarding `O=C(O)c1cc(Cl)cc([N+](=O)[O-])c1Cl`, the outcome in [1], in [2], in assay [3], in assay [4], in [5] and in assay [6] was inactive. Also, the result in assay [7], in [8], in assay [10], in assay [16] and in assay [17] was inactive. In addition, the Potency entry in assay [9], in assay [11], in assay [13], in assay [14], in assay [12] and in assay [15] was “inactive” each time. Moreover, the Potency result in [18] and in assay [19] was “inactive” throughout.
For the compound `Cc1ccsc1/C=C/C1=NCCCN1C`, the fluorescence, % of fluorescein in [1] was 0.007% [at 18.6 µM]. The fluorescence, % of fluorescent control in assay [2] is -0.0198% [at 18.6 µM]; in assay [4], -0.0392% [at 18.6 µM]; in [6], -0.0937% [at 18.6 µM]; in assay [8] it was 0.164% [at 18.6 µM]. The activity change in [3] is 0.0151% [at 18.6 µM]. In assay [5], the fluorescence, % of Rose Bengal was -0.469% [at 18.6 µM]. Besides, the fluorescence, % of fluorescein control in [7] is -0.205% [at 18.6 µM]. Moreover, the Potency result in assay [9], in [11], in [13], in assay [14], in assay [12] and in assay [18] was “inactive” throughout. Besides, the call in assay [10] was inactive.
Regarding `CC(CC=O)CCCC(C)(C)O` (centres undefined), the compound was called inactive in assay [1], in [2], in assay [3], in [4], in assay [5] and in assay [6]. Moreover, the compound was called inactive in [7], in assay [8], in assay [10], in [16] and in assay [17]. The Potency result in [9], in assay [11], in [14], in assay [12], in [15] and in [18] was “inactive” in each case. Moreover, the Potency result in assay [19] is “inactive”.
On to `On1nnc2ccccc21`, for which the call in [1], in assay [2], in assay [3], in assay [4], in [5] and in assay [6] was inactive. The outcome in assay [7], in assay [8], in [10] and in assay [20] was inactive. The Potency result in assay [9] and in [18] was “inactive” each time. In addition, in assay [12], the Potency was 616 nM (active).
Turning to `NS(=O)(=O)c1ccc(NC(=O)CCC(=O)O)cc1`, the result in assay [1], in assay [2], in [3], in [4], in assay [5] and in assay [6] was inactive. Moreover, the compound was called inactive in [7], in assay [8] and in [10]. Besides, the Potency result in assay [9], in assay [11], in assay [13], in assay [14] and in [12] was “inactive” throughout.
As to `O=C1c2ccccc2C(=O)C1c1ccccc1`, the fluorescence, % of fluorescein in assay [1] is -0.0324% [at 18.6 µM]. For the same compound, the fluorescence, % of fluorescent control in assay [2] is -0.0862% [at 18.6 µM]; in assay [4], 0.0114% [at 18.6 µM]; in [6], -0.0248% [at 18.6 µM]; in [8], -0.0075% [at 18.6 µM]. Moreover, the activity change in assay [3] is -0.148% [at 18.6 µM]. In addition, in assay [5], the fluorescence, % of Rose Bengal was -0.261% [at 18.6 µM]. Also, the fluorescence, % of fluorescein control in [7] was -0.0587% [at 18.6 µM]. For the same compound, the Potency entry in assay [9], in assay [11], in assay [13], in assay [14], in [12] and in assay [18] was “inactive” in each case. For the same compound, the result in [20] was inactive.
For `CNC(=O)[C@H]1O[C@@H](n2cnc3c(NCc4cc(Cl)ccc4OCc4cc(C)no4)ncnc32)[C@H](O)[C@@H]1N`, the result in assay [1], in assay [2], in assay [3], in assay [4], in assay [5] and in [6] was inactive. Moreover, the compound was classed as inactive in assay [7], in assay [8], in [10], in [16] and in assay [17]. The Potency result in [9], in [13], in assay [14], in [12], in assay [15] and in assay [18] was “inactive” each time. Also, the Potency result in assay [19] is “inactive”.
